Records with an inconclusive call do not appear. The source made the active and inactive calls. Unless noted, calls follow the shape of the dose curve; as a rule, active = well fitted curve in the direction sought with a large enough effect in the repeat runs; inconclusive = weak or mixed curves; inactive = no such curve, though single readings can be large; an effect the other way counts as inactive or inconclusive.
Key:
[1] = molecular target: Estrogen receptor (Homo sapiens) (UniProt P03372); test: qHTS assay to identify small molecule antagonists of the estrogen receptor alpha (ER-alpha) signaling pathway using the BG1 cell line in the presence of 0.1 nM 17-beta-estradiol (AID 1259244); also: nearly all actives have a fitted effect of over 50% in size
Summary of the method: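 Luminescence after ONE-Glo (30 min, room temperature) measured ERE-luciferase activity in VM7Luc4E2 cells treated 22 h with compound and 0.1 nM final 17beta-estradiol as stimulator.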

[2] = qHTS assay to identify small molecule HDAC inhibitors (AID 1259364);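 also: wild-type HCT-116 cells with endogenous class I/II HDAC activity; top concentration of the series differs between compounds; nearly all actives have a fitted effect of over 45% in size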
Summary of the method: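 HCT-116 (wild type), 1,500 cells/well, overnight; compound 2 hr 37C 5% CO2; HDAC-Glo I/II reagent 30 min RT; luminescence readout.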

[3] = qHTS assay to identify small molecule HDAC inhibitors - cell viability counter screen (AID 1259365); also: series mostly up to about 92 µM; nearly all actives have a fitted effect of over 50% in size
Summary of the method: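 HCT-116 (wild type), 1,500 cells/well, overnight 37C/5% CO2; compound in DMSO 2hr; CellTiter-Glo 30min RT; luminescence read.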

[4] = qHTS assay to identify small molecule agonists of the sonic hedgehog signaling (Shh) pathway - cell viability counter screen (AID 1259366); also: nearly all actives have a fitted effect of over 50% in size
Summary of the method: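 CellTiter-Fluor fluorescence read-out, 1 hr at 37C, added after 23hr compound exposure. Cells: 3T3 Gli1-Luc, an NIH/3T3 clone with stably integrated Gli1-Luc reporter, plated 4hr before compound.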

[5] = qHTS assay to identify small molecule antagonists of the sonic hedgehog signaling (Shh) pathway - cell viability counter screen (AID 1259367); also: nearly all actives have a fitted effect of over 55% in size
Summary of the method: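 Viability was read by CellTiter-Fluor fluorescence in the same wells, reagent added 23 hr into compound treatment and incubated 1 hr at 37C. The 3T3 Gli1-Luc reporter cells (2,000/well) received conditioned medium after compound and ran 24 hr.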

[6] = qHTS assay to identify small molecule agonists of the sonic hedgehog signaling (Shh) pathway (AID 1259368; calls by dose curve;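 also: NIH/3T3-derived 3T3Gli1-Luc cells carrying a stable Gli1-driven firefly luciferase reporter; series mostly up to about 92 µM; nearly all actives have a fitted effect of over 15% in size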)
Summary of the method: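 Read-out: firefly luciferase luminescence from a Gli1 response element reporter stably integrated in NIH/3T3-derived 3T3Gli1-Luc cells, measured 30 min at room temperature after reagent addition. Compound exposure lasted 24 hr at 37 C, 5% CO2.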

[7] = qHTS assay to identify small molecule antagonists of the sonic hedgehog signaling (Shh) pathway (AID 1259369; calls by dose curve; also: nearly all actives have a fitted effect of over 45% in size)
Summary of the method: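 Luminescence readout: firefly Luc under Gli1 response element in 3T3Gli1-Luc cells (NIH/3T3 clone). Antagonist mode, stimulation by conditioned medium; compound exposure 24hr at 37 C, 5% CO2.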

[8] = molecular target: Estrogen receptor beta (Homo sapiens) (UniProt Q92731); test: qHTS assay to identify small molecule agonists of the estrogen receptor beta (ER-beta) signaling pathway (AID 1259377; active = well fitted activation curve with a large enough effect in the signal ratio in the repeat runs, not every such curve was filed as active; the % refers to the signal ratio)
Summary of the method: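 Beta-lactamase reporter readout: fluorescence of LiveBLAzer B/G FRET substrate after 2 h at room temperature, following 16 h compound treatment of ER-beta-UAS-bla HEK293T cells at 37C in 2% charcoal-stripped FBS medium.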

[9] = qHTS assay to identify small molecule phospholipidosis (PLD) inducers (AID 1259344; active = well fitted curve in the direction sought with a large enough effect; an effect the other way counts as inactive or inconclusive)
Summary of the method: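 Phospholipid accumulation was scored by imaging: fixed, Hoechst-counterstained HepG2 cells stained with LipidTOX Red after 24 h compound exposure at 37 C. Read-outs were pit count and pit intensity per well or per cell, with amiodarone and DMSO controls.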

Measured: Potency

Estrogen receptor beta (Homo sapiens), sequence (Q92731 whole entry, looked up): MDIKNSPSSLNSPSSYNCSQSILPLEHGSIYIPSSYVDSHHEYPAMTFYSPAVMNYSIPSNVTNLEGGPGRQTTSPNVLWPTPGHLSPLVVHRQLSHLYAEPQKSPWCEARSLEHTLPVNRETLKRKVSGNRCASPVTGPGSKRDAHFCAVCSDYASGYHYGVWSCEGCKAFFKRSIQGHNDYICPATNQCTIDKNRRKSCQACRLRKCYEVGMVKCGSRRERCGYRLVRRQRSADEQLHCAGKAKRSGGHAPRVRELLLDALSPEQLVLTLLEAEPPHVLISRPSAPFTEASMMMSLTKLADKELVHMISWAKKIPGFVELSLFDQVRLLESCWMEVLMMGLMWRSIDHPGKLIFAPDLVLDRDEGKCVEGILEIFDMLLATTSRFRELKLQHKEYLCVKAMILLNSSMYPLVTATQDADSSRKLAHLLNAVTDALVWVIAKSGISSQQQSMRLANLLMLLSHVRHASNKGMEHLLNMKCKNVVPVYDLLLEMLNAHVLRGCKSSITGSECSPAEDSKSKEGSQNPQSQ
Estrogen receptor (Homo sapiens), sequence (P03372 whole entry, looked up): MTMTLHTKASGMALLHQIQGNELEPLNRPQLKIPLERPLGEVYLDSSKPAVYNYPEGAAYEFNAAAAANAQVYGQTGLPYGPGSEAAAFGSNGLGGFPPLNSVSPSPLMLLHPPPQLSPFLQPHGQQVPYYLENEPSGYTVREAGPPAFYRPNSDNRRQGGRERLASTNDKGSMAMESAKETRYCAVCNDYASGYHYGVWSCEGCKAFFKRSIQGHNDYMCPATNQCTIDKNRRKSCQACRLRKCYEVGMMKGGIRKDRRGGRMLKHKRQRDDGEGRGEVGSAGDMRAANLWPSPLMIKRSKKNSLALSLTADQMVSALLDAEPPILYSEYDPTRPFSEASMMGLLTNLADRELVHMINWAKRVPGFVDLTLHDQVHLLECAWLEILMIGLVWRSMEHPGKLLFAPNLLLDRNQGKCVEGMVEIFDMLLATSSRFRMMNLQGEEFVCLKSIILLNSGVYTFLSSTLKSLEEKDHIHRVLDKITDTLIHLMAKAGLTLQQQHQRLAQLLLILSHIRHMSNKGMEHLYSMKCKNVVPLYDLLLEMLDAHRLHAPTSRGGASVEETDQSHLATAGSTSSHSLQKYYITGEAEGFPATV

CCCCCC(=O)OCCc1ccccc1
not listed: [9]
inactive: all other assays above

CCNS(=O)(=O)c1ccc(C)cc1
not listed: [9]
inactive: all other assays above

O=C(O)c1cc(C(=O)O)cc(C(=O)O)c1
inactive: [1] | [2] | [3] | [4] | [6]

[K+]
not listed: [3] | [9]
inactive: all other assays above

CC(C)CCCO
not listed: [3] | [9]
inactive: all other assays above

CCOC(=O)c1ccccc1
not listed: [9]
inactive: all other assays above

CCOC(=O)CCC(=O)OCC
not listed: [9]
inactive: all other assays above

NC(=O)N1c2ccccc2CC(=O)c2ccccc21
not listed: [1] | [7] | [8]
inactive: all other assays above

CCCC(=O)O[C@]1(C(=O)CC)CC[C@H]2[C@@H]3CCC4=CC(=O)CC[C@]4(C)[C@H]3[C@@H](O)C[C@@]21C
not listed: [7] | [9]
inactive: all other assays above

Cc1ccc(C(=O)c2ccccc2)cc1
not listed: [2] | [8] | [9]
inactive: all other assays above

CCCCc1ccc2c(n1)[C@@H](c1ccc(OC)cc1C[C@H](C)C(=O)O)[C@H](C(=O)O)[C@H]2c1ccc2c(c1)OCO2
not listed: [9]
inactive: all other assays above

OCCCCCO
not listed: [3] | [9]
inactive: all other assays above

CCCO[Si](OCCC)(OCCC)OCCC
not listed: [3] | [8] | [9]
inactive: all other assays above

Cc1ncc([C@@H](CCCCCCc2ccc3c(n2)NCCC3)CC(=O)O)cn1
not listed: [4] | [5] | [9]
inactive: all other assays above

CCCCCCCCCCCCCCC(=O)O
not listed: [3] | [8] | [9]
inactive: all other assays above

C=CCCC(=O)O
not listed: [3] | [9]
inactive: all other assays above

CC(=O)c1ccc2ccccc2c1
not listed: [9]
inactive: all other assays above

COCCOCC(OC)OC
not listed: [7] | [9]
inactive: all other assays above

CCCC[N+](C)(CCCC)CCCC
not listed: [9]
inactive: all other assays above

C=CCCCCCCCCC(=O)OCC
not listed: [9]
inactive: all other assays above

CC(=O)c1ccccc1[N+](=O)[O-]
not listed: [2] | [7] | [9]
inactive: all other assays above

CC(=O)Nc1ccc(OCC(O)CNC(C)C)cc1 (stereo not drawn)
not listed: [1] | [8]
inactive: all other assays above

C=COCC1CCC(COC=C)CC1 (stereo not drawn)
not listed: [9]
inactive: all other assays above

O=C(O)CCCC[P+](c1ccccc1)(c1ccccc1)c1ccccc1
not listed: [3] | [8] | [9]
inactive: all other assays above

CCOC(=O)COC(=O)c1ccccc1C(=O)OCC
not listed: [3] | [9]
inactive: all other assays above

C1CCC2(CCCCO2)OC1
not listed: [9]
inactive: all other assays above

Source: PubChem BioAssay (Tox21)
